Results on 40 compounds are retold here after PubChem BioAssay (EPA / NIEHS).

Structures are written as SMILES. Activity calls are given as the source filed them. Rule for the calls: active = hit-call score of the fitted dose curve at least 0.9, where 1 is the maximum; inactive = score below 0.9.

What is called AC50 is the concentration at which the activity in the assay is half-maximal.

A short description of this experiment: ATG_ISRE_CIS: Attagene CIS-FACTORIAL HepG2 Assay for human Interferon Regulatory Factor 1 (IRF1) binding to an Interferon-Stimulated Response Element (ISRE) (AID 2282948). As to conditions: HepG2 ISRE cis-reporter (Attagene), mRNA transcription readout; actives raise or lower the signal. The procedure:
ATG_CIS is a cell-based, multiplexed-readout assay that uses HepG2, a human liver cell line, with measurements taken at 24 hours after chemical dosing in a 24-well plate.ATG_ISRE_CIS is one of 52 assay component(s) measured or calculated from the ATG_CIS assay. It is designed to make measurements of mRNA induction, a form of inducible reporter, as detected with fluorescence intensity signals by Reverse transcription polymerase chain reaction (RT-PCR) and Capillary electrophoresis technology.Data from the assay component ATG_ISRE_CIS was analyzed into 1 assay endpoint. This assay endpoint, ATG_ISRE_CIS, was analyzed with bidirectional fitting relative to DMSO as the negative control and baseline of activity. Using a type of inducible reporter, measures of mRNA for gain or loss-of-signal activity can be used to understand the reporter gene at the transcription factor-level as they relate to the gene IRF1. Furthermore, this assay endpoint can be referred to as a primary readout, because this assay has produced multiple assay endpoints where this one serves a reporter gene function. To generalize the intended target to other relatable targets, this assay endpoint is annotated to the dna binding intended target family, where the subfamily is interferon regulatory factors.
Human liver HepG2 cells are transiently transfected with multiple reporter transcription units (MRTUs) in 6-well plates using FuGene 6 reagent (Roche; 3 ml FuGene/1 mg DNA). The MRTU constructs are regulated by a cis-regulating element (promoter). […] A major difference between the CIS and TRANS system is that in CIS activities of endogenous TFs are measured, whereas the TRANS assay evaluates changes in activities of exogenous, chimeric NR-Gal4 proteins. […] At the end of 24 hour incubation, total RNA was isolated using TriZol reagent (Invitrogen). The isolated RNA is then reverse-transcribed using oligo(dT) primer and Mo-MLV reverse transcriptase (Invitrogen) with DNAse I (Ambion) treatment for 30 min. The one-tenth of the produced cDNA was amplified by PCR using Taq DNA polymerase (Invitrogen) and two reporter sequence-specific primers. The PCR products were fluorescently labeled by primer extension with 6-arboxyfluorescein (6-FAM) 5'-labeled reporter sequence-specific primer (2 min at 95 C, 20 s at 68 C and 10 min at 72 C) and these products were digested with 5U of HpaI (New England Biolabs) for 2h at 37 C. The fragments were purified using Qiaquick PCR columns (Qiagen), analyzed on an ABI 3130xL genetic analyzer (Applied Biosystems) with peak positions identified by using a set of X-rhodamine (ROX)-labeled MapMarker1000 molecular weight standards (BioVentures). The raw capillary electrophoresis data was processed using Attagraph software (Attagene).
In the case of `Cc1ccc(OC(=O)c2ccccc2O)cc1`, the outcome was inactive.

On to `CCNCCO`, for which the compound was classed as inactive.

Turning to `OCc1ccc(Cl)cc1Cl`, the compound was classed as inactive.

Turning to `CCc1ccc(O)c(OC)c1`, the call was inactive.

On to `Nc1c(S(=O)(=O)O)cc(Br)c2c1C(=O)c1ccccc1C2=O`, for which the compound was classed as inactive.

On to `COc1ccc(CCN2CCC(Nc3nc4ccccc4n3Cc3ccc(F)cc3)CC2)cc1`, for which the compound was classed as inactive.

`CCOC(=O)C1OC1c1ccccc1` (stereo not given): the concentration at half-maximal activity (AC50) was 33.5 µM (active).

Consider `O=C(O)CCCCCCCCCCCC(=O)O`, for which the call was inactive.

For `CC(C)CC(C)CC(O)CC(C)C` (stereo not given), the call was inactive.

`Cc1cc(C)nc(NS(=O)(=O)c2ccc(N)cc2)n1`: the call was inactive.

Consider `O=C(Nc1ccc2c(O)c(N=Nc3ccc(N=Nc4ccc(S(=O)(=O)O)cc4)cc3)c(S(=O)(=O)O)cc2c1)c1ccccc1`, for which the call was inactive.

`CCCCCCOC(=O)C(C)C`: the compound was classed as inactive.

Turning to `CCCSc1ccc2nc(NC(=O)OC)[nH]c2c1`, the outcome was inactive.

Turning to `CCOCCOCCOCC`, the result was inactive.

As to `COc1cc(C(C)C)ccc1C`, the call was inactive.

On to `C=C[Si]1(C)O[Si](C)(C=C)O[Si](C)(C=C)O[Si](C)(C=C)O1` (stereo not given), for which the call was inactive.

As to `CC(C)CCOC(=O)c1ccccc1`, the compound was classed as inactive.

As for `COC(CC(C)CCCC(C)(C)O)OC` (stereo not given), the compound was called inactive.

Regarding `CN1C(=O)c2ccccc2C1=O`, the result was inactive.

Take `COC(=O)c1ccc([N+](=O)[O-])cc1`: the compound was classed as inactive.

Take `CC(=O)C(C)O` (stereo not given): the outcome was inactive.

For `CC(C)C(OC(=O)c1ccccc1)C(C)(C)COC(=O)c1ccccc1` (stereo not given), the compound was classed as inactive.

With `CCCCCc1ccco1`, the result was inactive.

Consider `C=CC(C)C#N` (stereo not given), for which the outcome was inactive.

With `C=COCCOCCOC=C`, the compound was called inactive.

In the case of `COC(C)(C)CC(C)=O`, the compound was classed as inactive.

Consider `CS(=O)(=O)c1ccc(Cl)cc1`, for which the compound was called inactive.

As to `C1CCCCC1`, the compound was called inactive.

For `CC(=O)O[C@@H]1C[C@@H]2CC[C@@]1(C)C2(C)C`, the compound was called inactive.

In the case of `C#CC(C)N(C)C(=O)Nc1ccc(Cl)cc1` (stereo not given), the compound was classed as inactive.

Turning to `NC1CCCCC1N` (stereo not given), the compound was classed as inactive.

Consider `COc1ccc(N)c([N+](=O)[O-])c1`, for which the call was inactive.

Regarding `CC1(C)O[C@@H]2[C@@H](CO[C@@]3(COS(N)(=O)=O)OC(C)(C)O[C@@H]23)O1`, the compound was classed as inactive.

With `Nc1ccc2c(O)cc(S(=O)(=O)O)cc2c1`, the outcome was inactive.

With `CCCCCCCCCC(C)C=O` (stereo not given), the call was inactive.

For the compound `CN(C)CCOc1ccc(/C(=C(/CCCl)c2ccccc2)c2ccccc2)cc1`, the result was inactive.

Consider `C[N+](C)(C)CCCCCC[N+](C)(C)C`, for which the outcome was inactive.

Turning to `CS(=O)(=O)OCCCCOS(C)(=O)=O`, the result was inactive.

`CCCCCCC(O)CCCCCCCCCCC(=O)O` (stereo not given): the result was inactive.

For `Nc1c(Cl)cc(Cl)cc1[N+](=O)[O-]`, the call was inactive.
